“And” between values parts separate entries of the source, which are not always exact repeats. Equal entries are not always repeated. The source made the active and inactive calls. Unless noted, the rule behind the calls is not given here.

The nature of experiment [1]: circadian clock period modulators, cell-based, LOPAC library, luminescence reporter (AID 2774).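 Note: values are relative to mean of DMSO wells on each plate.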 The conditions noted are these: circadian reporter cells, at 7 µM, actives lie on both sides.
For experiment [2], the system named is Hepatitis C virus NS3 helicase. The experiment in a line: HCV NS3 helicase inhibitors, primary screen, biochemical, fluorescence polarization, LOPAC1280 library (AID 687035; in the data active = inhibition above about 37%). The conditions noted are these: Purified HCV NS3 helicase, Cy5-dT15 ssDNA binding fluorescence polarization; stronger effect = higher value; concentration not given here. For orientation: Polarisation of emitted light reports the rotation of a fluorescent probe.

Experiment [3] in a line: Cy5 fluorescence quenching or enhancement artefacts, artefact control for HCV NS3 helicase inhibitor project, biochemical, LOPAC1280 (AID 687037). The conditions noted are these: Cy5-DNA-NS3h complex fluorescence interference counterscreen. (Counterscreens check selectivity or assay interference.)
The subject of experiment [4] is Aerobactin synthetase IucA (Klebsiella pneumoniae, hypervirulent). In words: IucA enzyme inhibition, biochemical, LOPAC library, absorbance readout (AID 1346212).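 Note: 100% = no compound wells and 0% = no enzyme wells.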 The conditions noted are these: IucA enzyme assay, absorbance (OD) readout; stronger effect = lower value;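 tested at 8 µM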.
Experiment [5] is described as follows: sensitizers of A549 cells to miR-34 induction, primary screen, imaging, A549 dox-inducible miR-34, nuclei and caspase counts (AID 1347080;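 active = compounds whose cell count with miR-34 switched on is under 0.7 times the count with it off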). The conditions noted are these: A549 miR-34 inducible, Hoechst nuclei count, 48 h.
A short description of experiment [6]: phospholipid biosynthesis inhibitors in animal cells, primary screen, cell-based, LOPAC library, screen 4 (AID 1347384). The conditions noted are these: phospholipid biosynthesis inhibition screen, at 10 µM.
Experiment [7] is described as follows: viability rescue of complex I mutant cybrids, primary screen, cell-based, galactose medium, ATP luminescence (AID 1645843;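 active = z-score of at least 1.8 in each of two replicates, scored against plate mean and spread of sample wells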;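 note: positive z means more ATP and so rescue of galactose-driven cybrid death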). The conditions noted are these: complex I mutant cybrid cells, 72 h, stronger effect = higher value.
[8] abbreviates: measured here: relative caspase fold change +Dox/-Dox.
The mark [9] stands for this setting: measured here: total cells with miR-34 induction, stronger effect = lower value.
The mark [10] stands for this setting: measured here: total cells without miR-34 induction.

As usually defined, the inhibition is the relative decrease from the control value, in per cent. As usually defined, the remaining activity is the signal under treatment as a percentage of the control signal. As to `NCC(O)c1cc(O)c(O)cc1F` (stereo unspecified), the period change in experiment [1] was -0.105 h (inactive). In experiment [2], the inhibition was 1% (inactive). Moreover, in experiment [3], the fluorescence ratio (interference) was 0.9 (inactive). For the same compound, the remaining activity in experiment [4] was 110% (inactive). Moreover, the fold change in experiment [5] (stronger effect = lower value) is 1.02 (inactive); in experiment [5] (setting [8]), 1.46. Also, the cell count in experiment [5] (setting [9]) worked out at 10300; in experiment [5] (setting [10]), 10200. Further, in experiment [6], the call was inactive. The z-score in experiment [7] was -1.47 (inactive).

For `NC(=O)c1ccc(OCC(O)CN2CC=C(c3ccc(F)cc3)CC2)cc1` (stereo unspecified), in experiment [1], the period change is 0.145 h (inactive). For the same compound, in experiment [2], the inhibition was -1% (inactive). Also, in experiment [3], the fluorescence ratio (interference) was 0.9 (inactive). In addition, the remaining activity in experiment [4] is 103% (inactive). For the same compound, the fold change in experiment [5] (stronger effect = lower value) was 1.01 (inactive); in experiment [5] (setting [8]) it was 1.9. In addition, the cell count is 9620 in experiment [5] (setting [9]) and 9570 in experiment [5] (setting [10]). Further, the call in experiment [6] was inactive. For the same compound, the z-score in experiment [7] is -0.85 (inactive).

For the compound `CN(C(=O)Cc1ccc(Cl)c(Cl)c1)C(CN1CCCC1)c1cccc(OCC(=O)O)c1` (stereo unspecified), the period change in experiment [1] is -0.06 h (inactive). The inhibition in experiment [2] is -4% (inactive). The fluorescence ratio (interference) in experiment [3] is 1 (inactive). Moreover, in experiment [4], the remaining activity was 103% (inactive). In addition, the fold change in experiment [5] (stronger effect = lower value) was 1.05 (inactive); in experiment [5] (setting [8]) it was 1.11. For the same compound, the cell count in experiment [5] (setting [9]) turned out to be 10700; in experiment [5] (setting [10]), 10200. The outcome in experiment [6] was inactive. In addition, the z-score in experiment [7] was 0.31 (inactive).

In the case of `NNC(N)=O`, in experiment [1], the period change is -0.03 h (inactive). In addition, in experiment [2], the inhibition is -3% (inactive). Further, the fluorescence ratio (interference) in experiment [3] is 1 (inactive). Further, in experiment [4], the remaining activity was 102% (inactive). The results for the fold change in experiment [5] (stronger effect = lower value) and in experiment [5] (setting [8]) were 0.944 (inactive) and 0.77, respectively. Moreover, the values for the cell count in experiment [5] (setting [9]) and in experiment [5] (setting [10]) were 10400 and 11000, respectively. In addition, in experiment [6], the call was inactive. Further, in experiment [7], the z-score is 0.4 (inactive).

For the compound `CN(N=O)c1cc(O)ccc1O`, the period change in experiment [1] was 0.05 h (inactive). In experiment [2], the inhibition was -1% (inactive). Further, the fluorescence ratio (interference) in experiment [3] was 1 (inactive). Further, the remaining activity in experiment [4] was 103% (inactive). Besides, the values for the fold change in experiment [5] (stronger effect = lower value) and in experiment [5] (setting [8]) were 1.03 (inactive) and 1.21, respectively. The figures for the cell count in experiment [5] (setting [9]) and in experiment [5] (setting [10]) were 9960 and 9640, respectively. Further, the z-score in experiment [7] is -1.04 (inactive).

Turning to `COC(=O)c1cc2c(cn1)[nH]c1ccccc12`, in experiment [1], the period change was 0.035 h (inactive). The remaining activity in experiment [4] was 104% (inactive).

For the compound `N[C@H](CCCCCP(=O)(O)O)C(=O)O`, the period change in experiment [1] is -0.025 h (inactive). Besides, the remaining activity in experiment [4] is 114% (inactive).

Take `CC(C)[C@H]1CN[C@H](C(=O)O)[C@H]1CC(=O)O`: in experiment [2], the inhibition was 1% (inactive). In experiment [3], the fluorescence ratio (interference) was 1 (inactive). Further, the remaining activity in experiment [4] is 93.8% (inactive). The figures for the fold change in experiment [5] (stronger effect = lower value) and in experiment [5] (setting [8]) were 0.952 (inactive) and 0.99, respectively. For the same compound, the cell count in experiment [5] (setting [9]) stood at 9550; in experiment [5] (setting [10]) it was 10000. Besides, in experiment [6], the call was inactive. For the same compound, the z-score in experiment [7] is 0.11 (inactive).

Turning to `O=C(O)c1cc[c]([Hg][Cl])cc1`, the period change in experiment [1] was 0.155 h (inactive). The inhibition in experiment [2] was -5% (inactive). The fluorescence ratio (interference) in experiment [3] is 1 (inactive). Further, in experiment [4], the remaining activity was -1.2% (active).

As to `CCCN1CCC[C@@H](c2cccc(C#N)c2)C1`, the period change in experiment [1] is -0.025 h (inactive). Further, the remaining activity in experiment [4] was 122% (inactive).

Consider `COc1cc(C=C(C#N)C#N)cc(O)c1O`, for which the period change in experiment [1] was -0.12 h (inactive). The remaining activity in experiment [4] was 117% (inactive).

On to `CC(=O)[C@H]1CC[C@H]2[C@@H]3CC[C@H]4C[C@](C)(O)CC[C@]4(C)[C@H]3CC[C@]12C`, for which, in experiment [2], the inhibition is -2% (inactive). In addition, the fluorescence ratio (interference) in experiment [3] was 1 (inactive). Moreover, the remaining activity in experiment [4] is 116% (inactive). Also, the fold change is 0.971 (inactive) in experiment [5] (stronger effect = lower value) and 1.33 in experiment [5] (setting [8]). The cell count in experiment [5] (setting [9]) worked out at 10300; in experiment [5] (setting [10]), 10600. The compound was classed as inactive in experiment [6]. Besides, in experiment [7], the z-score is -0.05 (inactive).

Turning to `CCN(CC)C(=O)N[C@@H]1C[C@@H]2c3cccc4[nH]cc(c34)C[C@H]2N(C)C1`, the period change in experiment [1] was 0.085 h (inactive). Further, in experiment [4], the remaining activity is 102% (inactive).

`C[C@H]1OC[C@@H](C[N+](C)(C)C)O1`: the period change in experiment [1] was -0.07 h (inactive). Also, the remaining activity in experiment [4] is 81.5% (inactive).

As to `COc1ccc2c3c1O[C@H]1C(=O)CC[C@@]4(O)C(C2)N(CC2CC2)CCC314` (stereo partly specified), the period change in experiment [1] was -0.115 h (inactive). For the same compound, in experiment [4], the remaining activity was 120% (inactive).

`O=[N+]([O-])c1ccc(O[C@@H]2O[C@H](CO)[C@@H](O)[C@H](O)[C@H]2F)c([N+](=O)[O-])c1`: the period change in experiment [1] was -0.07 h (inactive). The remaining activity in experiment [4] was 96.8% (inactive).

For `CC(=O)OCC1=C(C(=O)[O-])N2C(=O)[C@@H](NC(=O)CCC[C@@H](N)C(=O)[O-])[C@H]2SC1.[Zn+2]`, the period change in experiment [1] is -0.01 h (inactive). The inhibition in experiment [2] was 0% (inactive). The fluorescence ratio (interference) in experiment [3] was 0.9 (inactive). Moreover, in experiment [4], the remaining activity is 102% (inactive). Also, the fold change is 1.04 (inactive) in experiment [5] (stronger effect = lower value) and 1.44 in experiment [5] (setting [8]). For the same compound, the cell count in experiment [5] (setting [9]) came to 10400; in experiment [5] (setting [10]) it was 10000. Further, the z-score in experiment [7] is -0.275 (inactive).

As for `NCC#Cc1ccccc1`, the period change in experiment [1] is 0.045 h (inactive). Moreover, the remaining activity in experiment [4] was 96.6% (inactive).

For the compound `Clc1ccc(C(c2ccc(Cl)cc2)n2cc[n+](CC(OCc3ccc(Cl)cc3Cl)c3ccc(Cl)cc3Cl)c2)cc1` (stereo unspecified), the period change in experiment [1] is -0.26 h (inactive). In experiment [2], the inhibition was -3% (inactive). Also, in experiment [3], the fluorescence ratio (interference) was 0.9 (inactive). For the same compound, in experiment [4], the remaining activity is 106% (inactive). The figures for the fold change in experiment [5] (stronger effect = lower value) and in experiment [5] (setting [8]) were 0.883 (inactive) and 1.87, respectively. Further, the cell count in experiment [5] (setting [9]) was 1420; in experiment [5] (setting [10]) it was 1610. In addition, in experiment [7], the z-score is -1.52 (inactive).

For `C[C@H](Cc1ccc2c(c1)OC(C(=O)O)(C(=O)O)O2)NC[C@H](O)c1cccc(Cl)c1`, in experiment [1], the period change was 0.1 h (inactive). The inhibition in experiment [2] is -3% (inactive). The fluorescence ratio (interference) in experiment [3] was 1 (inactive). In experiment [4], the remaining activity was 117% (inactive). Also, the fold change in experiment [5] (stronger effect = lower value, cell number ratio, induced over uninduced) is 1.02 (inactive); in experiment [5] (setting [8]) it was 1.78. For the same compound, the results for the cell count in experiment [5] (setting [9]) and in experiment [5] (setting [10]) were 10500 and 10300, respectively. The z-score in experiment [7] was 0.755 (inactive).

With `N[C@@H](Cn1ccc(=O)[nH]c1=O)C(=O)O`, the period change in experiment [1] is 0.095 h (inactive). Besides, the remaining activity in experiment [4] is 122% (inactive).

Turning to `C[C@@H]1O[C@H](C[N+](C)(C)C)CS1`, in experiment [1], the period change is -0.11 h (inactive). Moreover, the inhibition in experiment [2] was -1% (inactive). In addition, the fluorescence ratio (interference) in experiment [3] is 1 (inactive). For the same compound, in experiment [4], the remaining activity was 81.1% (inactive).

As for `C=CCN1CC[C@]23c4c5ccc(O)c4O[C@@H]2/C(=N/N=C2\CC[C@@]4(O)C6Cc7ccc(O)c8c7[C@@]4(CCN6CC=C)[C@@H]2O8)CC[C@@]3(O)C1C5`, in experiment [1], the period change is 0.015 h (inactive). In addition, the remaining activity in experiment [4] was 108% (inactive).

With `CC1Cc2cc3c(cc2C(c2ccc(N)cc2)=NN1)OCO3` (stereo unspecified), the period change in experiment [1] is 0.09 h (inactive). Moreover, in experiment [4], the remaining activity is 102% (inactive).

On to `Cc1cc([C@@H]2CCCN2C)on1`, for which, in experiment [2], the inhibition was -6% (inactive). Besides, in experiment [3], the fluorescence ratio (interference) was 1 (inactive). The remaining activity in experiment [4] is 91.6% (inactive). For the same compound, the fold change in experiment [5] (stronger effect = lower value) is 0.924 (inactive); in experiment [5] (setting [8]), 1.47. In addition, the values for the cell count in experiment [5] (setting [9]) and in experiment [5] (setting [10]) were 9420 and 10200, respectively. Also, in experiment [6], the compound was classed as inactive. In experiment [7], the z-score is 0.41 (inactive).

As for `O=C(OC1CCN(CCCl)CC1)C(c1ccccc1)c1ccccc1`, the period change in experiment [1] is -0.15 h (inactive). In experiment [4], the remaining activity was 106% (inactive).

With `O=P(O)(O)C(Cl)(Cl)P(=O)(O)O`, in experiment [1], the period change is -0.115 h (inactive). For the same compound, the inhibition in experiment [2] is -2% (inactive). In addition, the fluorescence ratio (interference) in experiment [3] is 1 (inactive). For the same compound, in experiment [4], the remaining activity was 94.8% (inactive). For the same compound, the fold change is 0.966 (inactive) and 0.892 (inactive) in experiment [5] (stronger effect = lower value); 1.44 and 0.98 in experiment [5] (setting [8]). Further, the cell count in experiment [5] (setting [9]) was 9450 and 9630; in experiment [5] (setting [10]) it was 9790 and 10800. In addition, the z-score in experiment [7] was 1.8 (inactive) and 0.645 (inactive).
